Screening data from PubChem.
L3MBTL1 inh = qHTS Assay for the Inhibitors of L3MBTL1. hit rate 0.66% among 230,000. Potency, µM (top dose mostly 57.1 µM), for inactives: top-dose activity, negative = inhibition, hits mostly inhibitors. AlphaScreen L3MBTL1–H3K9me1 peptide binding. Lethal(3)malignant brain tumor-like protein 1 (Homo sapiens), Q9Y468; also: potency is read from the fitted curve at half-maximal effect; % is scaled to controls: 0 for no effect and ±100 for the full control effect; nearly all actives have a fitted effect of over 60% in size
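L3MBTL1 50 nM + b-AHA-H3(1-15)K9me1 75 nM, 30 min RT; compound added, 30 min RT; streptavidin donor/Ni-chelate acceptor beads 10 ug/mL each final, 30 min RT dark; AlphaScreen read.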
PI5P4Ka inh = qHTS for Inhibitors of phosphatidylinositol 5-phosphate 4-kinase (PI5P4K); Phosphatidylinositol 5-phosphate 4-kinase type-2 alpha (Homo sapiens), P48426; PI5P4Kalpha enzyme, ADP-Glo luminescence, 60 min; hits give low values; max response, %; hit rate 1.2% among 330,000; active = max response of -50% or lower; inconclusive = between -30% and -50%; inactive = -30% or higher; also: value at the top dose of about 77 µM; % is scaled to controls: 0 for no effect and ±100 for the full control effect
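Human PI5P4Kalpha with substrate in 0.038 M HEPES pH 7.4, 0.28 mM EGTA, 0.1% CHAPS, 5% DMSO; reaction started with 5 microM ATP (final), 60 min at room temperature. ADP formed read by ADP-Glo luminescence.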
KDM4E inh = qHTS Assay for Inhibitors of Human Jumonji Domain Containing 2E (JMJD2E); JMJD2E catalytic domain, FDH-coupled NADH fluorescence (FDH is formaldehyde dehydrogenase); Potency, µM (top dose mostly 57.1 µM), for the others: top-dose activity change, negative = inhibition, most hits filed as inhibitors; hit rate 1.6% among 230,000; active = well fitted inhibition curve with a large enough effect, not every such curve was filed as active; inconclusive = small, poorly fitted or top-dose-only effect, or another doubt; inactive = no such curve, though single readings can be large or run the other way;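 also: potency is read from the fitted curve at half-maximal effect; 0% = wells with enzyme and -100% = buffer wells without enzyme; nearly all actives have a fitted effect of over 50% in size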
BAZ2B inh = qHTS Assay for Inhibitors of BAZ2B; Bromodomain adjacent to zinc finger domain protein 2B (Homo sapiens), Q9UIF8; AlphaScreen BAZ2B-H3K14Ac peptide displacement; Potency, µM (doses to about 114 µM), inactives show at the top dose activity change, negative = inhibition, actives largely listed as inhibitors; hit rate 4.4% among 360,000; also: potency is read from the fitted curve at half-maximal effect; % is scaled to controls: 0 for no effect and ±100 for the full control effect; nearly all actives have a fitted effect of over 60% in size
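Inhibition is scored as reduced AlphaScreen emission. The BAZ2B/b-H3(5-23)K14Ac complex (50 nM each) in PBS pH 7.4, 0.01% Tween-20 meets compound (up to 110 uM) for 30 min at RT before bead addition.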
HP1b binding inh = HTS for Inhibitors of HP1-beta Chromodomain Interactions with Methylated Histone Tails | Chromobox protein homolog 1 (Homo sapiens), P83916 | AlphaScreen HP1-beta / biotin-H3K9me3 peptide binding | Potency, µM (top dose mostly 114 µM), without a hit: at the highest dose activity change, negative = inhibition, hits mostly inhibitors | hit rate 0.56% among 390,000; also: potency is read from the fitted curve at half-maximal effect; nearly all actives have a fitted effect of over 70% in size
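HP1-beta protein (50 nM final) preincubated 30 min at room temperature with biotinylated H3(1-18)K9me3 peptide (50 nM) in PBS pH 7.4, 0.01% Tween-20, then compound added for 30 min. AlphaScreen streptavidin donor/nickel chelate acceptor beads (10 ug/mL final), 30 min dark, luminescence read.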
JMJD2A Tudor = qHTS Assay for Inhibitors of JMJD2A-Tudor Domain; Lysine-specific demethylase 4A (Homo sapiens), O75164; AlphaScreen JMJD2A-Tudor / H3K4me3 peptide binding; Potency, µM (top dose mostly 114 µM), inactives show at the highest dose activity change, negative = inhibition, actives largely listed as inhibitors; hit rate 4.4% among 390,000; also: potency is read from the fitted curve at half-maximal effect; % is scaled to controls: 0 for no effect and ±100 for the full control effect; nearly all actives have a fitted effect of over 50% in size
* marks the source's active call; other numbers are inactive results; [ ] = dose if it differs, or a comment. Hits are enriched below; roughly 5.7% of the tested compounds scored in any of these assays. Unless noted, calls follow the shape of the dose curve; as a rule, active = well fitted inhibition curve with a large enough effect; inconclusive = small, poorly fitted or top-dose-only effect; inactive = no such curve, though single readings can be large or run the other way.

CN(CCc1cn[nH]c1)C(=O)C1CCC(=O)N(CC2CCCCC2)C1 (centres undefined) was read as PI5P4Ka inh -9, BAZ2B inh -9%, HP1b binding inh 7% and JMJD2A Tudor -15%.
For Cc1cc(C)n(-c2nnc(NC34CC5CC(CC(C5)C3)C4)nn2)n1 the results were L3MBTL1 inh inconclusive, PI5P4Ka inh -12, KDM4E inh -5%, BAZ2B inh 32µM*, HP1b binding inh inconclusive and JMJD2A Tudor 25µM*.
`COc1ccccc1NC(=O)CN1C(=O)c2cccc3cccc1c23` gave BAZ2B inh 2%, HP1b binding inh 32% and JMJD2A Tudor 5%.
Screening Cc1ccc(CN2C(=O)C(C)Nc3ncnc(N4CCN(c5ccccn5)CC4)c32)cc1 (centres undefined) returned L3MBTL1 inh -8%, PI5P4Ka inh -7, BAZ2B inh inconclusive, HP1b binding inh 10% and JMJD2A Tudor 79µM*.
For CCOc1cc(C2C(C#N)=C(N)SC(N)=C2C#N)ccc1OCCN1CCOCC1 the results were L3MBTL1 inh 1%, KDM4E inh -26%, BAZ2B inh -31%, HP1b binding inh inconclusive and JMJD2A Tudor 45µM*.
`COc1c(F)c(F)cc2c(=O)c(C(=O)O)cn(C3CC3)c12` gave PI5P4Ka inh 2, BAZ2B inh inconclusive, HP1b binding inh -1% and JMJD2A Tudor 28µM*.
Screening CCCCC(=O)Nc1ccc(N2CCCC2)cc1 returned PI5P4Ka inh -18, HP1b binding inh -10% and JMJD2A Tudor inconclusive.
For CCCOc1ccc(NC(=O)CC2C(=O)N(c3ccccc3)C(=O)N2CCC(C)C)cc1 (centres undefined) the results were BAZ2B inh -11%, HP1b binding inh 31% and JMJD2A Tudor -24%.
CCOC(=O)NC1(Nc2ccc(Cl)cn2)Oc2ccccc2O1 was read as L3MBTL1 inh 11µM*, KDM4E inh 25µM* and BAZ2B inh inconclusive.
C=CCO/N=C/C1C(=O)CC(C)(C)CC1=O was read as L3MBTL1 inh 8%, PI5P4Ka inh -3, KDM4E inh 9%, BAZ2B inh inconclusive, HP1b binding inh 1% and JMJD2A Tudor 10µM*.
`O=C(CCN1c2ccccc2Sc2ccccc21)OCC(=O)N1CCN(C(=O)c2ccco2)CC1` gave L3MBTL1 inh -6%, PI5P4Ka inh -11, KDM4E inh 0%, BAZ2B inh 50µM*, HP1b binding inh inconclusive and JMJD2A Tudor inconclusive.
For Cc1cccc(C)c1Nc1n[nH]c(=S)s1 the results were PI5P4Ka inh -73*.
Screening CCc1nc2c(OCc3ccc(C(F)(F)F)cc3)cccn2c1N(C)C(=O)c1ccc(C)cc1 returned PI5P4Ka inh -2.
For CCN(CC)S(=O)(=O)c1ccc(OC)c(NC(=O)/C=C/c2ccco2)c1 the results were L3MBTL1 inh 0%, PI5P4Ka inh -26, KDM4E inh -19%, BAZ2B inh 71µM*, HP1b binding inh inconclusive and JMJD2A Tudor -5%[11.4 µM].
For CCN1CCCC1CNC(=O)c1cc(N)ccc1OC (centres undefined) the results were PI5P4Ka inh 0, HP1b binding inh inconclusive and JMJD2A Tudor 0.79µM*.
